Assay outcomes: PubChem, National Center for Advancing Translational Sciences (NCATS)
Most compounds without a hit are left out; they make up all but 19% or so of the library.
KB-3-1 tox – kills parental KB-3-1 adenocarcinoma cells; Potency, µM (titrated, usually from 46.1 µM), hits mostly cytotoxic; actives 1.4% (n = 400,000); KB-3-1 viability, CellTiter-Glo ATP luminescence, 72 h; further: nearly all actives have a fitted effect of over 60% in size
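Parental KB-3-1 viability, qHTS format: 72 h compound exposure, 37 °C; CellTiter-Glo; media-only wells and DMSO plates as controls; concentration-effect fits on corrected data.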
HT1080NT lethal – kills 2HG-producing HT-1080-NT fibrosarcoma cells. HT-1080-NT fibrosarcoma viability, CellTiter-Glo ATP luminescence, 48 h. Potency, µM (top dose mostly 46.1 µM), for inactives: at the highest dose activity, negative = less viability, most hits filed as cytotoxic. actives 1.6% (n = 360,000);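 further: NT is the 2HG producing partner of a matched IDH1 knockdown line; 0% = DMSO-treated cells and -100% = media-only wells without cells; nearly all actives have a fitted effect of over 55% in size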
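Compounds were tested in concentration-response format on HT-1080-NT cells for 48 hours at 37 degrees C. Cell viability came from CellTiter-Glo luminescence; curves were classified by r2, response magnitude and activity.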
HT1080 IDH1KD tx – kills HT-1080 cells with IDH1 knockdown; Potency, µM (highest dose often 46.1 µM), for inactives: at the highest dose activity, negative = toxicity, hits mostly cytotoxic; actives 2% (n = 360,000); AID 686971; HT-1080 IDH1 knockdown viability, ATP luminescence, 48 h;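 further: 0% = DMSO wells and -100% = cell-free medium wells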
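Assay cells: HT-1080 with IDH1 knockdown, 750 per well, RPMI/5% FBS. Exposure: 48 h at 37 °C following 2 h pre-incubation. Read: CellTiter-Glo luminescence; fitted concentration-response, curve class assigned.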
TDP1 cell CPT – growth inhibition of DT40 Tdp1-/-;hTDP1 cells with camptothecin (screen for TDP1 inhibitors); actives 12% (n = 420,000); chicken DT40 Tdp1-/-;hTDP1 cells + 20 nM CPT, ATP luminescence, 48 h; Potency, µM (titrated, usually from 46.2 µM), inactives show top-dose activity change, negative = growth inhibition, usual class: inhibitors; AID 686979; further: nearly all actives have a fitted effect of over 55% in size
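Chicken DT40 Tdp1-/- cells complemented with human TDP1, 400 cells/well, exposed to compounds plus 20 nM camptothecin for at least 48 h at 37 C; viability read as ATP content by CellTiter-Glo luminescence.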
TDP1 cell noCPT – qHTS for Inhibitors of human tyrosyl-DNA phosphodiesterase 1 (TDP1): qHTS in cells in absence of CPT | DT40 Tdp1-/- hTDP1 cells, no CPT, ATP luminescence, 48 h | Potency, µM (doses to about 46.2 µM), for inactives: at the highest dose activity change, negative = growth inhibition, usual class: inhibitors | actives 15% (n = 420,000); further: nearly all actives have a fitted effect of over 55% in size
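Growth of hTDP1-complemented DT40 Tdp1-knockout cells is measured by ATP luminescence after at least 48 hr compound exposure at 37 °C, with DMSO substituting for the 20 nM CPT used in the parallel screen.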
KB-V1 MDR tox – KB-V1 MDR subline cytotoxicity. Potency, µM (top dose mostly 46.1 µM), actives largely listed as cytotoxic. actives 3.4% (n = 400,000). KB-V1 MDR cells viability, CellTiter-Glo, 72 h; further: nearly all actives have a fitted effect of over 60% in size
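Cytotoxicity toward P-gp-expressing KB-V1 cells was determined as loss of CellTiter-Glo luminescence after 72 h at 37 degrees C. Compounds were tested in quantitative HTS format across a concentration range, with curves fitted to normalized data.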
* hit, by the source's call; i = inactive; ? = inconclusive; nt = no result shown; [ ] = another dose, or the depositor's remark. The call rests on the fitted dose curve; in most records, active means well fitted curve in the direction sought with a large enough effect; inconclusive means small, poorly fitted or top-dose-only effect, or another doubt; inactive means no such curve, though single readings can be large; an effect the other way counts as inactive or inconclusive. Unless noted, on the % scale 0 is the no-effect control and ±100 the full control effect; potency means the concentration at half of the fitted maximal effect.

SMILES	KB-3-1 tox	HT1080NT lethal	HT1080 IDH1KD tx	TDP1 cell CPT	TDP1 cell noCPT	KB-V1 MDR tox
CC1=Nc2cc(C(=O)NCCCN3CCOCC3)ccc2Sc2c(C)ccc(C)c21	?	16.4µM*	20.6µM*	?	?	?
CN(CCOc1ccccc1)Cc1ccccc1	i	22.3%	1.3%	?	-25.8%	i
O=Cc1c(Sc2ccccc2)nc2ccccn2c1=O	14.6µM*	?	?	?	16.4µM*	?
COCCN1Cc2cccc(C(=O)NCc3ccc4c(c3)OCO4)c2C1=O	i	2.9%	14.1%	0.1%	8.3%	4.11µM*
NC(=O)c1nn(-c2ccc(Cl)cc2Cl)c(=O)cc1O	i	8.0%	28.2%	-4.6%	3.5%	i
CCC1=NN(C(=O)Cc2ccc(OC)cc2)C(O)(C(F)(F)F)C1 (centres undefined)	i	-28.9%	?	29.1µM*	20.6µM*	i
O=c1[nH]c(N/N=C/c2ccccc2Br)nnc1-c1ccccc1	i	-1.5%	-12.3%	14.6µM*	23.1µM*	i
CC(=O)Nc1cccc(/C(C)=N/NC(=S)NC(C)C)c1	?	?	-11.0%	3.66µM*	4.61µM*	?
COc1ccccc1NC(=O)c1cc2c(cc1Cl)N1CCCCCC1=NS2(=O)=O	nt	-0.6%	9.6%	0.6%	-23.3%	nt
COc1ccc(-c2cc(OC(=O)c3cccc(C)c3)c3c(C)oc(C)c3c(=O)c2)cc1	i	nt	nt	?	?	i
COc1ccc(S(=O)(=O)c2c(SC)nn(CC(=O)Nc3ccc(C)c(Cl)c3)c2N)cc1	i	nt	nt	25.9µM*	25.9µM*	i
CCC1=NN(C(=O)Cc2ccc([N+](=O)[O-])cc2)C(O)(C(F)(F)F)C1 (centres undefined)	i	9.5%	5.1%	-6.1%	?	i
CC(=O)Nc1ccc(S(=O)(=O)c2ccnc3cc(Cl)ccc23)cc1	?	?	?	11.6µM*	9.2µM*	?
CCOC(=O)C(C)(C)N(Cc1cccc(C)c1)S(=O)(=O)c1ccc(Cl)c([N+](=O)[O-])c1	20.6µM*	-10.5%	?	23.1µM*	14.6µM*	i
CCC(C)(C)NC(=O)/C=C/c1ccc(OC)c(S(=O)(=O)N2CCOCC2)c1	i	10.6%	7.0%	-23.7%	?	i
CCOC(=O)c1cc(-c2ccccc2)n(CC(=O)NC2CCC(C)CC2)c1C (centres undefined)	nt	nt	nt	14.6µM*	11.6µM*	nt
COc1ccc(/C=C/c2noc(-c3ccccc3O)n2)cc1	i	-2.2%	-28.5%	5.7%	?	i
Cc1oc2cc3oc(=O)c(CCC(=O)N[C@H](C(=O)O)C(C)C)c(C)c3cc2c1C	i	0.9%	9.8%	-1.0%	2.7%	i
COc1ccc2c(c1)c1c(c(=O)n(Cc3ccccc3)c(=O)n1Cc1cc(C)ccc1C)n2C	i	nt	nt	7.0%	-8.0%	i
O=C1CC[C@@H](OCc2ccccc2)CCN1CC[C@H](Sc1ccccc1)c1ccccc1	i	0.4%	3.7%	15.8µM*	18.4µM*	?
CC(C)OCCCNC(=O)CSc1c2c(nc3ccc(Cl)cc13)CCCC2	nt	nt	nt	?	23.1µM*	nt
COc1ccc(N2CCN(Cc3nc4c(c(=O)n(C)c(=O)n4C)n3CCc3ccccc3)CC2)cc1	i	12.7%	-1.1%	?	?	i
CN(CC(=O)Nc1cccc(F)c1)C(=O)c1cccc(S(=O)(=O)N2CCN(Cc3ccccc3)CC2)c1	?	-8.3%	-14.0%	8.2µM*	8.2µM*	?
COc1cc2oc(=O)cc(-c3ccc(-c4ccc(F)c(Cl)c4)cc3)c2c(OC)c1OC	i	0.5%	0.0%	18.4µM*	14.6µM*	i
CCOC(=O)C1=C(N)OC2=C(C(=O)CCC2)C1c1ccc(C)s1 (centres undefined)	i	5.5%	7.5%[9.24 µM]	-2.4%	-11.1%	i
SMILES	KB-3-1 tox	HT1080NT lethal	HT1080 IDH1KD tx	TDP1 cell CPT	TDP1 cell noCPT	KB-V1 MDR tox
O=C(Nc1nc(-c2ccc(Cl)cc2)cs1)C1CCCO1 (centres undefined)	i	-0.7%	-9.6%	?	23.1µM*	i
Cc1ccc(NC(=O)CSc2nnc(CNC(=O)C34CC5CC(CC(C5)C3)C4)n2-c2ccc(F)cc2)cc1	i	?	?	16.4µM*	?	i
Cc1ccc(C)c(NC(=O)NCc2ccc3c(c2)CCN3C(=O)c2ccccc2)c1	i	nt	nt	20.6µM*	?	i
Cc1ccc(C(=O)COC(=O)CCc2ccc(S(=O)(=O)N3CCCCC3)cc2)cc1	i	5.4%	-5.0%	-13.0%	-22.2%	i
COCCN1Cc2cccc(C(=O)Nc3cccc(-c4nc5ccccc5[nH]4)c3)c2C1=O	?	-51.7%	16.4µM*	4.61µM*	16.4µM*	10.3µM*
CCOC(=O)C1CCCN(C(=O)/C(=C/c2ccco2)NC(=O)c2ccccc2)C1 (centres undefined)	i	-1.5%	-0.6%	2.8%	0.7%	?
CCCCNC(=O)C(NC(=O)c1ccc(C(F)(F)F)cc1)C(=O)c1ccccc1 (centres undefined)	i	17.6%	16.7%	-16.3%	4.2%	?
CCOC(=O)c1[nH]c(C)c(C(=O)Nc2ccc(F)cc2)c1C	i	-16.4%	-8.7%	-11.2%	1.0%	i
Cc1ccc(C(=O)N(CC(=O)NC2CCCC2)c2cccc(F)c2)s1	i	-4.4%	-4.1%	2.7%	-20.9%	?
CCS(=O)(=O)c1ccc(-c2cccc(NC(=O)COc3ccc(Cl)cc3)c2)nn1	i	-18.0%	-24.3%	1.6%	16.8%	i
CCCC/C=C1/CCC(CN(C)C)C1=O (centres undefined)	?	5.1%	-26.8%	2.06µM*	2.31µM*	?
Cc1ccccc1N(CC(=O)NC1CCCCC1)C(=O)c1csnn1	i	1.6%	13.9%	-1.3%	-6.7%	?
